Among the data in the supplement of paper PMC6555819 are PBM binding z-score values, retold here.

Holding throughout (experiment): PBM binding z-score (relative to random genomic background probes); higher = stronger binding; sequences stand for … in GC…GCGATTGACAGCGTAGAATGAAGG
In experiment [1] the test system is FXR:RXRa (NR concentration 270 nM, RXRa partner concentration 90 nM). An outline of the steps:
(§1)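 Scanned fluorescence from custom Agilent 4×180K protein-binding microarrays was regression-normalized. Binding z-scores use random background probes as reference. Ligand-free nuclear receptor dimers were incubated on the arrays for 1 h and detected with antibodies against each partner (one per run).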

Experiment [2] has as its system LXRa homodimer (NR concentration 270 nM). The essentials: as §1
Experiment [3] has as its system LXRb homodimer (NR concentration 270 nM). An outline of the steps:
as §1

Experiment [4] has as its system PPARa:RXRa (NR concentration 270 nM, RXRa partner concentration 90 nM). The essentials:
as §1

Experiment [5] concerns PPARg:RXRa (NR concentration 180 nM, RXRa partner concentration 90 nM). An outline of the steps:
as §1

Experiment [6] relates to PPARg:RXRa 270nM:90nM, anti-RXR (NR concentration 270 nM, RXRa partner concentration 90 nM). An outline of the steps:
as §1

For experiment [7], the system named is PPARg:RXRa 30nM:10nM, anti-RXR (NR concentration 30 nM, RXRa partner concentration 10 nM). An outline of the steps: as §1
Experiment [8] concerns PPARg:RXRa 90nM:30nM, anti-RXR (NR concentration 90 nM, RXRa partner concentration 30 nM). An outline of the steps: as §1
Experiment [9] relates to PPARg:RXRa DBDmut IVT, anti-RXR (DBD mutation: RXRa K156A/R161A, NR concentration 270 nM, RXRa partner concentration 90 nM). The essentials: as §1
Experiment [10] has as its system PPARg:RXRa IVT, anti-PPARg (NR concentration 270 nM, RXRa partner concentration 90 nM). An outline of the steps:
as §1

Experiment [11] relates to PPARg DBDmut:RXRa IVT, anti-PPARg (DBD mutation: PPARg1 K132A/R137A, NR concentration 270 nM, RXRa partner concentration 90 nM). The essentials:
as §1

The subject of experiment [12] is PPARg DBDmut IVT, anti-PPARg (DBD mutation: PPARg1 K132A/R137A, NR concentration 270 nM). The essentials:
as §1

For experiment [13], the system named is PPARg homodimer (NR concentration 180 nM). The essentials: as §1
Experiment [14] has as its system PXR:RXRa (NR concentration 270 nM, RXRa partner concentration 90 nM). The essentials: as §1
The test system of experiment [15] is PXR homodimer (NR concentration 270 nM). An outline of the steps: as §1
Experiment [16] concerns RARa:RXR (NR concentration 270 nM, RXRa partner concentration 90 nM). An outline of the steps:
as §1

The test system of experiment [17] is RARa homodimer (NR concentration 270 nM). The essentials: as §1
In experiment [18] the test system is RARb:RXRa (NR concentration 270 nM, RXRa partner concentration 90 nM). An outline of the steps:
as §1

Experiment [19] has as its system RARb homodimer (NR concentration 270 nM). An outline of the steps: as §1
Experiment [20] deals with LXRa:RXRa (NR concentration 270 nM, RXRa partner concentration 90 nM). An outline of the steps: as §1

Turning to TCTAGTTGGTCACGGAGGACACACACGACGGGTA, the PBM binding z-score in experiment [1] worked out at 0.602; in [2], 0.465; in experiment [3], 0.417; in experiment [4], 0.752; in experiment [5], 1.34; in experiment [6], 1.7. In addition, the PBM binding z-score in [7] was found to be 2.85; in [8], 2.53; in experiment [9] it was 2.26; in [10], 2.32; in experiment [11] it was 1.35; in experiment [12] it was 1.02. Besides, the PBM binding z-score in experiment [13] is 0.981; in experiment [14], 0.558; in experiment [15], 0.193; in [16], 0.682; in [17], 0.611; in experiment [18], 2.19. Besides, the PBM binding z-score in [19] was found to be 2.13.

Take ATATGTAGGTTACCTGGGGTCATTCAGACTAGGC: the PBM binding z-score was 4.89 in [1]; 10.8 in [2]; 2.55 in experiment [3]; 5.73 in experiment [4]; 7.13 in experiment [5]; 6.14 in [6]. In addition, the PBM binding z-score in experiment [7] came out at 3.84; in experiment [8] it was 5.9; in experiment [9], 7.37; in [10], 7.26; in experiment [11] it was 2.71; in experiment [12] it was 1.81. For the same sequence, the PBM binding z-score in experiment [13] worked out at 2.87; in [14], 6.79; in [15], 4.76; in experiment [16] it was 5.89; in experiment [17] it was 0.968; in experiment [18], 3.18. Further, the PBM binding z-score in [19] is 4.13.

Turning to ACTTACGGGTCAACGAGGTCATAGCACGCGTATA, the PBM binding z-score in experiment [1] came to 7.21; in experiment [20], 6.34; in experiment [2], 3.72; in experiment [3], 1.13; in [5], 6.76; in experiment [6], 6.81. The PBM binding z-score in [7] came to 3.78; in [8] it was 5.73; in experiment [9] it was 4.12; in experiment [10] it was 5.29; in [11], 2.33; in experiment [12] it was 3.32. For the same sequence, the PBM binding z-score in experiment [13] came out at 4.63; in experiment [15] it was 11.6; in experiment [16] it was 7.02; in experiment [17] it was 2.3; in [18] it was 4.82; in [19], 5.04.

In the case of CCTACTGGGCCAAAGGTGATTGATTCCAATGCTC, the PBM binding z-score in experiment [1] is -0.0621; in experiment [2], -0.216; in experiment [3], -0.106; in experiment [4] it was 4.5; in experiment [5], 8.87; in [6], 7.96. Besides, the PBM binding z-score in experiment [7] was 7.6; in experiment [8] it was 8.66; in [9], 5.69; in experiment [10], 5.36; in experiment [11] it was 0.238; in experiment [12], 0.204. Also, the PBM binding z-score in [13] was 0.439; in experiment [14], 0.0253; in [15], -0.311; in experiment [16], 0.327; in experiment [17] it was -0.309; in experiment [18] it was 0.815. This sequence returned a PBM binding z-score in experiment [19] of 0.601.

As to CCTTACGGGTCACTCCAGGTCATAGCATCGGAGT, the PBM binding z-score in [1] was found to be 5.36; in experiment [2], 7.03; in experiment [3], 0.548; in experiment [4], 4.91; in experiment [5], 4.38; in experiment [6], 4.54. Besides, the PBM binding z-score was 1.86 in [7]; 3.2 in experiment [8]; 2.73 in experiment [9]; 4.39 in [10]; -0.278 in [11]; -0.144 in experiment [12]. For the same sequence, the PBM binding z-score in [13] stood at 2.14; in [14] it was 6.17; in experiment [15], 1.15; in experiment [16] it was 4.49; in [17], 0.835; in experiment [18], 4.25. The sequence also showed a PBM binding z-score in experiment [19] of 4.42.

On to CCTCGGAGGACAACAGGAGGTCATAGCTGCCAGA, for which the PBM binding z-score in experiment [1] is 2.31; in [2] it was 4.2; in [3], -0.0136; in experiment [4], 3.13; in [5], 0.961; in experiment [6] it was 1.16. The PBM binding z-score in experiment [7] was 0.00805; in experiment [8], 0.459; in experiment [9] it was 0.281; in experiment [10] it was 0.613; in [11], -0.597; in [12] it was -1.12. The PBM binding z-score stood at 1.63 in [13]; 3.72 in experiment [14]; 1.1 in experiment [15]; 3.52 in experiment [16]; 0.48 in experiment [17]; 2.93 in [18]. This sequence also displayed a PBM binding z-score in experiment [19] of 3.71.

In the case of CTATGTAGGTCAAGGGGGTCATTCAGTTTGAAAG, the PBM binding z-score was 7.19 in experiment [1]; 5.9 in experiment [20]; 4.49 in experiment [2]; 9.27 in experiment [6]; 8.54 in experiment [7]; 10.3 in [8]. For the same sequence, the PBM binding z-score in [9] came to 8.6; in experiment [10], 9.07; in [13] it was 5.3; in experiment [15], 13.1; in experiment [17], 2.29; in [18] it was 5.06. For the same sequence, the PBM binding z-score in experiment [19] was found to be 4.85.

Turning to CACACTAGGTCACAGAGGTCAAAGTCCGTGCGTA, the PBM binding z-score in experiment [1] was determined as 7.16; in experiment [2] it was 8.63; in [3], 2.87; in [4] it was 6.51; in experiment [5], 9.53; in experiment [6], 7.9. The PBM binding z-score in [7] was found to be 5.64; in experiment [8] it was 7.43; in [9] it was 7.79; in experiment [10], 8.44; in experiment [11], 0.528; in experiment [12], 2.16. Further, the PBM binding z-score in experiment [13] came out at 4.86; in experiment [14], 6.73; in experiment [15] it was 12; in [16], 7.59; in experiment [17], 3.69; in experiment [18], 5.36. Also, the PBM binding z-score in [19] was 5.86.
